Bioassay records as filed in PubChem BioAssay.
L3MBTL1 inh: L3MBTL1 (human) inhibition. hit rate 0.66% among 230,000. Potency, µM (highest dose often 57.1 µM), for the others: at the highest dose activity, negative = inhibition, actives largely listed as inhibitors. AlphaScreen L3MBTL1–H3K9me1 peptide binding; further: on the % scale 0 is the no-effect control and ±100 the full control effect; nearly all actives have a fitted effect of over 60% in size
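Displacement of a biotinylated histone H3(1-15) peptide monomethylated at Lys9 (75 nM) from L3MBTL1 (50 nM) was measured by AlphaScreen after a 30 min room-temperature compound incubation; cefsulodin titration served as intraplate control.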
BAZ2B block: BAZ2B (human) inhibition; AlphaScreen BAZ2B-H3K14Ac peptide displacement; Potency, µM (series often up to 114 µM), for inactives: at the top dose activity change, negative = inhibition, usual class: inhibitors; hit rate 4.4% among 360,000; AID 504333; further: on the % scale 0 is the no-effect control and ±100 the full control effect; nearly all actives have a fitted effect of over 60% in size
Target sequence (Q9UIF8 whole entry, looked up): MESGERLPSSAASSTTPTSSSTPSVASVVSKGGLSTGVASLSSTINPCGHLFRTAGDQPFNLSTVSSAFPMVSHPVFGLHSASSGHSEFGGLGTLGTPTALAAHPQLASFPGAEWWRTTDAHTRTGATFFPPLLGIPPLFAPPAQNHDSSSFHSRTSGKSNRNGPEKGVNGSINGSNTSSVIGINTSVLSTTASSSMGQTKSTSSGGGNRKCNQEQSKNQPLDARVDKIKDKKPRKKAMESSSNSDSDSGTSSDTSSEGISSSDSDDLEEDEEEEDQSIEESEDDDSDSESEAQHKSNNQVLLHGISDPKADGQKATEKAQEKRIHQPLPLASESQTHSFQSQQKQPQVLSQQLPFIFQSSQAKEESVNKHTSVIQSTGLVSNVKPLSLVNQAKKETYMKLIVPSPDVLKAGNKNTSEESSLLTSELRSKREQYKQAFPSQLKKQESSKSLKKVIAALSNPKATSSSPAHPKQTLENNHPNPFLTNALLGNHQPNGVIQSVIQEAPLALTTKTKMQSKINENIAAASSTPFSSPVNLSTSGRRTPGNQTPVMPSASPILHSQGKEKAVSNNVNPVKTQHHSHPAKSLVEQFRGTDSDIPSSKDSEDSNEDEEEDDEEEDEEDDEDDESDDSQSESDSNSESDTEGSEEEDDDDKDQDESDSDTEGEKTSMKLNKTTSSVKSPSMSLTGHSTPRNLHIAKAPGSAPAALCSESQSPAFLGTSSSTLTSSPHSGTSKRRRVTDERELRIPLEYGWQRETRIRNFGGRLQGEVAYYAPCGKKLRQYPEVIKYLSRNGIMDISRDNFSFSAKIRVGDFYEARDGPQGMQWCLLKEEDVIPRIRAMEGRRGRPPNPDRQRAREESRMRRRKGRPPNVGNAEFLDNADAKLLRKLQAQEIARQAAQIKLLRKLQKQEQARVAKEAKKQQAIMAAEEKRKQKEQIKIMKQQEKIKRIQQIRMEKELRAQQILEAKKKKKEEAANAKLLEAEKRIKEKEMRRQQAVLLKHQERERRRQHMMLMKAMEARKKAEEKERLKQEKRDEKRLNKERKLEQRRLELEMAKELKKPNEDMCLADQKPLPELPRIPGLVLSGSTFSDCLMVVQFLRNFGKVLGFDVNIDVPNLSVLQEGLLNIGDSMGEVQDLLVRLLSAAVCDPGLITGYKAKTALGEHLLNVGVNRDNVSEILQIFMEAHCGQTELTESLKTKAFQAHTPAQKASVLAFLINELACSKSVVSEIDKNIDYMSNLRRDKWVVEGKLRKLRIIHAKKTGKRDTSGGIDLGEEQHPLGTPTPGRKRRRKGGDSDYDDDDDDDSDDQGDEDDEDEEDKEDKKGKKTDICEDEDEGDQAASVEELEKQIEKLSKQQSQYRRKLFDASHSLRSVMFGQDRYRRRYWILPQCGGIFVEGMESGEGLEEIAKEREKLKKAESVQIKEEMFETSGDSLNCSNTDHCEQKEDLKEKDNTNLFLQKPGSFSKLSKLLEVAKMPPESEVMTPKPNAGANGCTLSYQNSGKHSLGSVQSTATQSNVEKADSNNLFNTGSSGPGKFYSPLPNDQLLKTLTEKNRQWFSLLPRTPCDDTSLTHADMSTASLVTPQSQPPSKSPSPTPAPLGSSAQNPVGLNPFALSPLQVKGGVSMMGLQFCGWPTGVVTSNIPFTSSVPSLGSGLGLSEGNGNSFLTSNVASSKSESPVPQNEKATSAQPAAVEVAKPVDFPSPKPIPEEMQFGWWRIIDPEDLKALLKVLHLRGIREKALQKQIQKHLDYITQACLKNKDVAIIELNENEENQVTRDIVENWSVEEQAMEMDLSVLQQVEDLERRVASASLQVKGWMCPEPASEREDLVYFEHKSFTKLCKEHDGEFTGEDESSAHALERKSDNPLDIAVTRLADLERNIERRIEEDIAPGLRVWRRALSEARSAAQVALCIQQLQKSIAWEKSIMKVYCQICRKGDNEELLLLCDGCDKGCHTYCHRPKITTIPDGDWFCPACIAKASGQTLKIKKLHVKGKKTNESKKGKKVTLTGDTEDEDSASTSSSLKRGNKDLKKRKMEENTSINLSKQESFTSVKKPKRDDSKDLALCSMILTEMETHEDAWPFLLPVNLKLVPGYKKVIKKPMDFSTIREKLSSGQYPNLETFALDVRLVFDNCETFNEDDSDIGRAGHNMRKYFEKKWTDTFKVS
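Complex of BAZ2B and biotin-H3K14Ac (50 nM apiece) forms over 30 min at RT, then faces library compounds up to 110 uM for another 30 min; AlphaScreen beads added, 20 min dark incubation, luminescence read.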
JMJD2A Tudor inh: inhibitors of human JMJD2A Tudor domain; O75164; AlphaScreen JMJD2A-Tudor / H3K4me3 peptide binding; Potency, µM (highest dose often 114 µM), without a hit: at the highest dose activity change, negative = inhibition, hits mostly inhibitors; hit rate 4.4% among 390,000; AID 504339; further: on the % scale 0 is the no-effect control and ±100 the full control effect; nearly all actives have a fitted effect of over 50% in size
G9a block: G9a (human) methyltransferase inhibition; Q96KQ7; G9a H3K9 monomethylation, AlphaScreen, 2 h; Potency, µM (doses to about 102 µM), for inactives: at the highest dose activity, negative = inhibition, actives largely listed as inhibitors; hit rate 8.8% among 350,000; AID 504332; further: on the % scale 0 is the no-effect control and ±100 the full control effect; nearly all actives have a fitted effect of over 75% in size
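Chemiluminescent proximity detection of H3K9 monomethylation, read after 10 min bead incubation in the dark. Reaction: 20 nM G9a, 500 nM biotin-H3K9 peptide, 20 uM SAM cofactor, 2 h, room temperature, following 15 min enzyme-compound preincubation.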
HP1b chromo inh: HP1-beta chromodomain-methylated histone interaction inhibition; AID 540317; hit rate 0.56% among 390,000; Potency, µM (top dose mostly 114 µM), for the others: at the highest dose activity change, negative = inhibition, actives largely listed as inhibitors; P83916; AlphaScreen HP1-beta / biotin-H3K9me3 peptide binding; further: nearly all actives have a fitted effect of over 70% in size
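Compound inhibition of the preformed complex between 50 nM HP1-beta and 50 nM biotinylated H3K9me3 peptide was read by AlphaScreen. Buffer was PBS pH 7.4 with 0.01% Tween-20. Incubations ran 30 min at room temperature, with 10 ug/mL donor/acceptor beads.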
* = called active by the depositor; ! = not confirmed by another sample; [ ] = remark or other dose. This is a sample that favours compounds with a hit; in the whole collection about 11% have one here. The call rests on the fitted dose curve; in most records, active means well fitted inhibition curve with a large enough effect; inconclusive means small, poorly fitted or top-dose-only effect; inactive means no such curve, though single readings can be large or run the other way. Potency means the concentration at half of the fitted maximal effect.

`CCOC(=O)c1c(NC(=O)c2ccccc2)sc2c(O)c(CN(CC)CC)ccc12` gave L3MBTL1 inh -6%, BAZ2B block -8%, JMJD2A Tudor inh -22%, G9a block 50µM* and HP1b chromo inh -5%.
`COc1ccccc1-n1c(C)cc(/C=C2/C(=N)N3C(=NC2=O)SN=C3S(C)(=O)=O)c1C` gave JMJD2A Tudor inh -36%, G9a block 50µM* and HP1b chromo inh 10%.
`CCOC(=O)C1=C(C)NC2=C(C(=O)CC(C)(C)C2)C1c1ccc(N(C)C)cc1` (stereo not drawn) gave L3MBTL1 inh 5%[11.4 µM], BAZ2B block -36%, JMJD2A Tudor inh -34%, G9a block inconclusive and HP1b chromo inh -6%.
Cc1ccc(NC(=O)c2oc3ccc(S(=O)(=O)N4CCCCCC4)cc3c2C)c(C)c1 was read as BAZ2B block 9%, JMJD2A Tudor inh -18%, G9a block 2%[59 µM] and HP1b chromo inh 54%.
`Cc1noc(NS(=O)(=O)c2ccc(N/C=C/C(=O)c3ccncc3)cc2)c1C` gave BAZ2B block -9%, JMJD2A Tudor inh -16%, G9a block -42%[59 µM] and HP1b chromo inh 11%.
`CCN1CCN(C(=O)c2ccc(CNS(=O)(=O)c3cccc(OC)c3)cc2)CC1` gave BAZ2B block inconclusive, JMJD2A Tudor inh -11%, G9a block 45µM* and HP1b chromo inh 19%.
`N#C/C(=C(/O)C(Cl)(Cl)Cl)c1nc2ccccc2[nH]1` gave L3MBTL1 inh 8%, BAZ2B block -16%, JMJD2A Tudor inh 50µM*, G9a block 5% and HP1b chromo inh 22%[57 µM].
CCCC(=O)OCCNc1cc(Sc2nccn2C)c2nonc2c1[N+](=O)[O-] was read as L3MBTL1 inh -1%, BAZ2B block -25%, JMJD2A Tudor inh -16%, G9a block 28µM* and HP1b chromo inh -32%.
Cc1ccc2c(c1)c1c(n2CC(O)CNC2CCCCC2)CCCC1 (stereo not drawn) was read as BAZ2B block 50µM*, JMJD2A Tudor inh 32µM*, G9a block 40µM* and HP1b chromo inh inconclusive.
Screening COC(=O)C1=C(C)N(Cc2ccccc2)C(=NCC(C)C)N[C@H]1c1ccccc1 returned L3MBTL1 inh 6%, BAZ2B block 6%, JMJD2A Tudor inh -32%, G9a block 50µM*! and HP1b chromo inh -7%.
`COc1ccc(Cl)cc1NC(=O)C(C)n1nnc2sc3c(c2c1=O)CCCC3` (stereo not drawn) gave BAZ2B block -19%, JMJD2A Tudor inh -33%, G9a block 14µM* and HP1b chromo inh 9%.
`Cc1ccc(N=C2S/C(=C\c3cn(CC(=O)O)c4ccccc34)C(=O)N2C)cc1` gave L3MBTL1 inh -10%, BAZ2B block inconclusive, JMJD2A Tudor inh -24%, G9a block 79µM* and HP1b chromo inh -9%.
`COc1ccc(OC)c(NC(=O)c2c(N3CCCC3=O)c3cc(OC)ccc3n2C)c1` gave BAZ2B block inconclusive, JMJD2A Tudor inh -29%, G9a block inconclusive and HP1b chromo inh 0%.
`N/C(=N\OC(=O)c1ccc(Br)o1)c1ccccn1` gave L3MBTL1 inh 6%, BAZ2B block -35%, JMJD2A Tudor inh -19%, G9a block 20µM* and HP1b chromo inh 20%.
`Cn1c(C(=O)NCCCN2CCN(c3ccc(F)cc3)CC2)cc2c(=O)n(C)c3ccccc3c21` gave JMJD2A Tudor inh -12% and HP1b chromo inh 37%.
Screening Cc1ccc(NC2=NCCC2)cc1Cl returned L3MBTL1 inh 20%, BAZ2B block 39%, JMJD2A Tudor inh -6%, G9a block -3%[59 µM] and HP1b chromo inh 17%.
For S=c1[nH]nc(CSCCOc2ccccc2)o1 the results were L3MBTL1 inh 11%, BAZ2B block -17%, JMJD2A Tudor inh -17% and HP1b chromo inh 36%.
For COc1cc2c(cc1OC)C(C(=O)Nc1ccc(F)c(Cl)c1)CC(=O)N2 (stereo not drawn) the results were L3MBTL1 inh -5%, BAZ2B block -5%, JMJD2A Tudor inh -15%, G9a block 8% and HP1b chromo inh 28%.
`COc1ccc(-c2cc(-c3ccccc3)c(C#N)c(SCC(=O)O)n2)cc1` gave JMJD2A Tudor inh 2% and HP1b chromo inh 60%.
`F[B-](F)(F)COc1ccccc1` gave JMJD2A Tudor inh -10% and HP1b chromo inh 15%.
For CCN(CC)S(=O)(=O)c1ccc2c(c1)NC(=O)C1CCCN21 (stereo not drawn) the results were BAZ2B block 3%, JMJD2A Tudor inh 5%, G9a block -7% and HP1b chromo inh 29%.
`CCOc1ccc(C2C(=O)N(C3CCCCCC3)CC(=O)N2CCc2ccc(Cl)cc2)cc1OC` (stereo not drawn) gave BAZ2B block -18%, JMJD2A Tudor inh -24%, G9a block -29%[59 µM] and HP1b chromo inh 27%.
For NC(=S)N/N=C/c1ccc(C(F)(F)F)cc1 the results were L3MBTL1 inh -6%, BAZ2B block -20%, JMJD2A Tudor inh -23%, G9a block 8%[59 µM] and HP1b chromo inh 23%.
For CCc1ccc(NC(=O)C2CCN(c3nnc(-n4c(C)ccc4C)s3)CC2)cc1 the results were BAZ2B block -1%, JMJD2A Tudor inh -10%, G9a block 0%[59 µM] and HP1b chromo inh 29%.
CCc1ccc(/C=N/n2c(C3CCCCC3)n[nH]c2=S)cc1 was read as BAZ2B block -38%, JMJD2A Tudor inh inconclusive, G9a block 32µM* and HP1b chromo inh -14%.
Screening N#Cc1cc(-c2ccccc2)nn1-c1ccccc1 returned L3MBTL1 inh -16%, BAZ2B block inconclusive, JMJD2A Tudor inh 8.9µM*, G9a block inconclusive and HP1b chromo inh 25µM*.
`COc1ccc(CN2CCC(C(N)=O)CC2)cc1OCc1ccccc1` gave L3MBTL1 inh 10%, BAZ2B block inconclusive, JMJD2A Tudor inh 32µM* and HP1b chromo inh inconclusive.
For CN(C)CCN1C(=O)C(=O)/C(=C(/O)c2ccc3c(c2)OCCO3)C1c1ccccn1 (stereo not drawn) the results were L3MBTL1 inh 0%, BAZ2B block 56µM*, JMJD2A Tudor inh -31%, G9a block 32µM* and HP1b chromo inh 26%.
Screening O=C(c1ccc(Cl)c(S(=O)(=O)N2CCCCC2)c1)N1CCCC(C(F)(F)F)C1 (stereo not drawn) returned L3MBTL1 inh 1%, BAZ2B block 8%, JMJD2A Tudor inh 0%, G9a block 25%[59 µM] and HP1b chromo inh 21%.
Screening CCOC(=O)Cn1c2c(c(=N)c3c1CCC3)CCCC2 returned L3MBTL1 inh 4%, BAZ2B block 4%, JMJD2A Tudor inh 7%, G9a block 23% and HP1b chromo inh 28%.
For N=C1/C(=C/c2ccc(-c3cccc(C(=O)O)c3)o2)C(=O)N=C2SC(CC(=O)N3CCOCC3)=NN12 the results were BAZ2B block 25µM*, JMJD2A Tudor inh 20µM*, G9a block inconclusive and HP1b chromo inh inconclusive.
